From PubChem
An excerpt weighted towards active compounds, which were near 8% of everything screened.
HT1080 IDH1KD tx – kills HT-1080 cells with IDH1 knockdown; HT-1080 IDH1 knockdown viability, ATP luminescence, 48 h; hit rate 2% among 360,000; Potency, µM (top dose mostly 46.1 µM), for inactives: at the top dose activity, negative = toxicity, hits mostly cytotoxic;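 note: 0% = DMSO wells and -100% = cell-free medium wells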
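Cytotoxicity counter-line: IDH1KD HT-1080, 48 h, CellTiter-Glo. Curves classed by r2, magnitude and activity.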
KB-V1 MDR tox – kills drug-selected multidrug resistant KB-V1 cells; hit rate 3.4% among 400,000; KB-V1 MDR cells viability, CellTiter-Glo, 72 h; Potency, µM (series often up to 46.1 µM), actives largely listed as cytotoxic; AID 1347076; note: % is set by controls: 0 for no effect and ±100 for the full control effect; nearly all actives have a fitted effect of over 60% in size
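Compound-treated KB-V1 multidrug-resistant cells, 72 h, 37 degrees C; viability by CellTiter-Glo. Fitted qHTS curves give the values.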
SW480 rereplic – inducers of DNA re-replication in SW480 colon cancer cells; SW480 DNA re-replication, Hoechst DNA content imaging, 48 h; AID 624297; Potency, µM (series often up to 46.1 µM), inactives show at the highest dose re-replication activation, actives largely listed as activators; hit rate 1.8% among 340,000; note: % of control where 0% means no effect; nearly all actives have a fitted effect of over 55% in size
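DNA re-replication was detected as more nuclei of elevated Hoechst intensity after 48 hr exposure to compound (23 nL pinned per well of 250 cells).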
KB-3-1 tox – kills parental KB-3-1 adenocarcinoma cells. KB-3-1 viability, CellTiter-Glo ATP luminescence, 72 h. Potency, µM (top dose mostly 46.1 µM), most hits filed as cytotoxic. hit rate 1.4% among 400,000. AID 1347075; note: % is set by controls: 0 for no effect and ±100 for the full control effect; nearly all actives have a fitted effect of over 60% in size
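Parental KB-3-1 viability, qHTS format: 72 h compound exposure, 37 °C; CellTiter-Glo; media-only wells and DMSO plates as controls; concentration-effect fits on corrected data.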
HT1080NT lethal – kills 2HG-producing HT-1080-NT fibrosarcoma cells; HT-1080-NT fibrosarcoma viability, CellTiter-Glo ATP luminescence, 48 h; Potency, µM (top dose mostly 46.1 µM), without a hit: top-dose activity, negative = less viability, usual class: cytotoxic; hit rate 1.6% among 360,000; AID 686970;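 note: NT is the 2HG producing partner of a matched IDH1 knockdown line; 0% = DMSO-treated cells and -100% = media-only wells without cells; nearly all actives have a fitted effect of over 55% in size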
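Viability by CellTiter-Glo luminescence after 48 h compound exposure at 37C of HT-1080-NT cells (750/well, RPMI, 5% FBS). % activity scaled between DMSO wells and medium-only wells, then curve-fitted and categorized by curve class.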
MCF10A rerep – DNA re-replication induction in MCF 10a cells | MCF 10A DNA re-replication, Hoechst nuclear intensity, 48 h | Potency, µM (series often up to 46.1 µM), for the others: at the highest dose activity, positive = re-replication, actives largely listed as activators | hit rate 2.9% among 350,000; note: % of control where 0% means no effect; nearly all actives have a fitted effect of over 50% in size
Active calls of the source: *. Calls come from the whole dose curve; as a rule, active = well fitted curve in the direction sought with a large enough effect; inconclusive = small, poorly fitted or top-dose-only effect, or another doubt; inactive = no such curve, though single readings can be large; an effect the other way counts as inactive or inconclusive. Potency is the fitted concentration of half-maximal effect.

Results for C/C(CC(c1ccccc1)c1c(O)c2ccccc2oc1=O)=N\NC(N)=S (centres undefined) ?
HT1080 IDH1KD tx: 9%; KB-V1 MDR tox: inconclusive; SW480 rereplic: 16µM*; KB-3-1 tox: inactive; HT1080NT lethal: 0%; MCF10A rerep: -31%

Results for Nc1c(C(=O)NCCCc2ccccc2)c2nc3ccccc3nc2n1Cc1cccs1 ?
HT1080 IDH1KD tx: -27%; KB-V1 MDR tox: 15µM*; SW480 rereplic: 2.9µM*; KB-3-1 tox: inconclusive; HT1080NT lethal: inconclusive; MCF10A rerep: inconclusive

What do the screens show for `Cc1cccc(CN2CCN(Cc3ccc(Cl)cc3)CC2)c1`?
HT1080 IDH1KD tx: -28%; KB-V1 MDR tox: inconclusive; SW480 rereplic: inconclusive; KB-3-1 tox: inactive; HT1080NT lethal: -15%; MCF10A rerep: 7.3µM*

Results for CC(=O)O[C@@]12CO[C@@H]1C[C@@H](O)[C@@]1(C)C(=O)[C@H](O)C3=C(C)[C@@H](OC(=O)[C@H](O)[C@@H](NC(=O)c4ccccc4)c4ccccc4)C[C@@](O)([C@@H](OC(=O)c4ccccc4)C12)C3(C)C (some centres undefined) ?
HT1080 IDH1KD tx: 0.013µM*; KB-V1 MDR tox: inactive; SW480 rereplic: 8.2µM*; KB-3-1 tox: 0.01µM*; HT1080NT lethal: 0.21µM*; MCF10A rerep: inconclusive

What do the screens show for `CCC(=O)[C@@H](C)[C@@H](O)[C@H](C)C[C@@H](C)C1OC(=O)C[C@@]2(O)CC=C(C)C(O2)C(C)=CCCC[C@H](O[C@H]2C[C@@H](OC(N)=O)[C@H](O)[C@@H](C)O2)C=C[C@H](C)C[C@H]1C` (some centres undefined)?
HT1080 IDH1KD tx: 21µM*; KB-V1 MDR tox: inconclusive; KB-3-1 tox: 0.65µM*; HT1080NT lethal: 12µM*

What do the screens show for `CCC(C)n1c(O)c(/C=N/NC(=O)c2ccncc2)c(=O)[nH]c1=S` (centres undefined)?
HT1080 IDH1KD tx: 1%; KB-V1 MDR tox: inconclusive; SW480 rereplic: -50%; KB-3-1 tox: inconclusive; HT1080NT lethal: -1%; MCF10A rerep: 7%

What do the screens show for `C[N+](C)(C)CC1CCCC(C[N+](C)(C)C)C1=O` (centres undefined)?
HT1080 IDH1KD tx: 3.7µM*; KB-V1 MDR tox: inconclusive; SW480 rereplic: inconclusive; KB-3-1 tox: inconclusive; HT1080NT lethal: inconclusive; MCF10A rerep: inconclusive

How did COC(=O)c1ccc(NC(=O)NC(=O)Oc2ccccc2)cc1 do in these assays?
HT1080 IDH1KD tx: -1%; KB-V1 MDR tox: inactive; SW480 rereplic: -13%; KB-3-1 tox: inactive; HT1080NT lethal: 4%; MCF10A rerep: 4%

How did O=c1[nH]c(=S)n(Cc2ccc(F)cc2)c(O)c1C=NCC1CCCO1 (centres undefined) do in these assays?
HT1080 IDH1KD tx: -7%; KB-V1 MDR tox: inactive; SW480 rereplic: -12%; KB-3-1 tox: inactive; HT1080NT lethal: -10%; MCF10A rerep: 11%

What do the screens show for `COc1cccc(N2CCN(Cc3cccc(Cl)c3)CC2)c1`?
HT1080 IDH1KD tx: 1%; KB-V1 MDR tox: inactive; SW480 rereplic: 0%; KB-3-1 tox: inactive; HT1080NT lethal: 3%; MCF10A rerep: inconclusive

How did CNS(=O)(=O)c1ccc(N=Cc2c(O)n(-c3ccccc3)c(=O)[nH]c2=O)cc1 do in these assays?
HT1080 IDH1KD tx: -4%; KB-V1 MDR tox: inactive; SW480 rereplic: 14%; KB-3-1 tox: inactive; HT1080NT lethal: 0%; MCF10A rerep: -3%

How did C#CCN1CCN(c2ccc(F)cc2)CC1 do in these assays?
HT1080 IDH1KD tx: -1%; KB-V1 MDR tox: inactive; SW480 rereplic: -1%; KB-3-1 tox: inactive; HT1080NT lethal: 7%; MCF10A rerep: 0%

What do the screens show for `C[C@](O)(CS(=O)(=O)c1ccc(F)cc1)C(=O)Nc1ccc(C#N)c(C(F)(F)F)c1`?
SW480 rereplic: 2%; MCF10A rerep: 7%

Results for CN(C)CC1CSCCC1(O)c1ccc(C(F)(F)F)cc1 (centres undefined) ?
HT1080 IDH1KD tx: 12%; KB-V1 MDR tox: inactive; SW480 rereplic: -3%; KB-3-1 tox: inactive; HT1080NT lethal: 10%; MCF10A rerep: inconclusive

Results for O=C(CN1CCN(c2ccccc2F)CC1)Nc1cccnc1Cl ?
HT1080 IDH1KD tx: inconclusive; KB-V1 MDR tox: inactive; SW480 rereplic: -2%; KB-3-1 tox: inactive; HT1080NT lethal: -15%; MCF10A rerep: inconclusive

How did COc1cc(/C=C(/C)[N+](=O)[O-])ccc1OCc1ccccc1Cl do in these assays?
HT1080 IDH1KD tx: 5.8µM*; KB-V1 MDR tox: inconclusive; SW480 rereplic: 3.3µM*; KB-3-1 tox: inconclusive; HT1080NT lethal: 8.2µM*; MCF10A rerep: 3.7µM*

What do the screens show for `CCCCNC(=O)c1c(N)n(Cc2ccc3c(c2)OCO3)c2nc3ccccc3nc12`?
HT1080 IDH1KD tx: 2%; KB-V1 MDR tox: inactive; SW480 rereplic: 9%; KB-3-1 tox: inactive; HT1080NT lethal: -2%; MCF10A rerep: 6%

Results for CC1=CC(O)C(O)C2(C)C1CC1OC(=O)C(O)C3C(C)C(O)C4(O)OCC13C42 (centres undefined) ?
HT1080 IDH1KD tx: inconclusive; KB-V1 MDR tox: inactive; SW480 rereplic: -4%; KB-3-1 tox: inconclusive; HT1080NT lethal: -12%; MCF10A rerep: 17%

What do the screens show for `O=Cc1cn(Cc2cccc([N+](=O)[O-])c2)c2ccccc12`?
HT1080 IDH1KD tx: -4%; KB-V1 MDR tox: inconclusive; SW480 rereplic: -2%; KB-3-1 tox: inconclusive; HT1080NT lethal: -16%; MCF10A rerep: inconclusive

What do the screens show for `COC(=O)C1=C(C(=O)OC)C2c3ccccc3C1c1ccccc12`?
HT1080 IDH1KD tx: 9%; KB-V1 MDR tox: 15µM*; SW480 rereplic: 8%; KB-3-1 tox: inactive; HT1080NT lethal: 9%; MCF10A rerep: -2%

Results for Cc1cccc(Cn2cc(C=O)c3ccccc32)c1 ?
HT1080 IDH1KD tx: inconclusive; KB-V1 MDR tox: inactive; SW480 rereplic: 19%; KB-3-1 tox: 18µM*; HT1080NT lethal: -10%; MCF10A rerep: 18%

How did Cc1cccc(N=C2c3cc([N+](=O)[O-])ccc3-c3c2cc([N+](=O)[O-])cc3[N+](=O)[O-])c1 do in these assays?
HT1080 IDH1KD tx: -13%; KB-V1 MDR tox: inconclusive; SW480 rereplic: 18µM*; KB-3-1 tox: 15µM*; HT1080NT lethal: -3%; MCF10A rerep: 18µM*

What do the screens show for `O=c1[nH]c2ccccc2n1C1CCN(Cc2ccc(-c3nc4ccc(F)cc4nc3-c3ccccc3)cc2)CC1`?
HT1080 IDH1KD tx: inconclusive; KB-V1 MDR tox: inconclusive; KB-3-1 tox: inconclusive; HT1080NT lethal: 21µM*

Results for CC(=O)OC1CC2(O)C3CCC4CC(O)CCC4(C)C3CCC2(C)C1C1=CC(=O)OC1 (centres undefined) ?
HT1080 IDH1KD tx: 0.52µM*; KB-V1 MDR tox: inconclusive; SW480 rereplic: 1.6µM*; KB-3-1 tox: 0.18µM*; HT1080NT lethal: 1.3µM*; MCF10A rerep: inconclusive

How did CCOC(=O)[C@]12Cc3ccccc3[C@H]1N(CCC(=O)OC)C(=O)c1ccccc12 do in these assays?
HT1080 IDH1KD tx: inconclusive; KB-V1 MDR tox: 5.2µM*; KB-3-1 tox: 5.2µM*; HT1080NT lethal: inconclusive
